This is a sample that favours compounds with a hit; in the whole collection about 5.7% have one here.
DAX1 inh-1: DAX1 (NR0B1) inhibitors on StAR promoter, primary screen, cell-based, luminescence, SF-1 (NR5A1), full-length DAX-1; actives 1.1% (n = 370,000); inhibition, % at 6.8 µM; HEK293T StAR-luciferase reporter, SF-1/DAX-1 repression relief;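 active means inhibition above the mean over all tested compounds plus 3 SD, cut at about 3.6% in these data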;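 further: higher inhibition means more luminescence from relief of DAX-1 repression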
DAX1 inh-2: DAX1 (NR0B1) inhibitors, primary screen, cell-based, HEK293, Gal4-DAX1, luciferase luminescence | Nuclear receptor subfamily 0 group B member 1 (Homo sapiens), P51843 | HEK293 Gal4-DAX1 luciferase reporter | inhibition, % at 6.75 µM | actives 0.99% (n = 340,000);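 active means inhibition above the mean over all tested compounds plus 3 SD, cut at about 4.2% in these data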;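 further: inhibition shows as a rise in luminescence from relieved DAX1 repression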
AHR act: AHR activators, primary screen, cell-based, luminescence, luciferase reporter, human; Aryl hydrocarbon receptor (Homo sapiens), P35869; AHR-responsive luciferase reporter cells; activation, % at 5 µM; actives 2.5% (n = 320,000); in the data active means activation above about 47%
hcDAF12 agonist: H. contortus DAF-12 nuclear receptor activators, primary screen, cell-based, luminescence, HEK293, lit1-tk-luc reporter; HEK293 hcDAF-12 lit1-tk-luc reporter; 0% DMSO, 100% Δ7-dafachronic acid; AID 652067, 2013; activation, % at 6.8 µM; actives 1.4% (n = 370,000);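 active means activation above the mean of all tested compounds plus 3 SD, cut at about 5.5% in these data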
ssDAF-12 act: S. stercoralis DAF-12 nuclear receptor activators, primary screen, cell-based, luminescence, HEK293, GRIP1 co-expression, lit1-tk-luc; Nuclear hormone receptor DAF-12 (Strongyloides stercoralis); HEK293 ssDAF-12/GRIP1 lit1-tk-luc reporter; % of 3 µM dafachronic acid response; activation, % at 6.8 µM; actives 1% (n = 370,000); AID 652126, 2013;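 active means activation above the mean over all tested compounds plus 3 SD, cut at about 0.9% in these data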
hgDAF12 agonist: H. glycines DAF-12 receptor agonists, primary screen, cell-based, luminescence, HEK293, GAL4 fusion, UAS-luciferase | Nuclear hormone receptor DAF-12 (Heterodera glycines), GAL4 fusion | HEK293 GAL4-hgDAF12 UAS-luciferase reporter, agonist luminescence; normalized to butyrate control | activation, % at 6.8 µM | actives 1.8% (n = 370,000) | AID 687014, 2013;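 active means activation above a cutoff set at the mean of all screened compounds plus 3 SD, cut at about 10% in these data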
Numbers stand for hits; . = inactive; / = not tested or not shown.

SMILES	DAX1 inh-1	DAX1 inh-2	AHR act	hcDAF12 agonist	ssDAF-12 act	hgDAF12 agonist
Cc1ccc2nc(C3CCCN3Cc3nc(CCC(C)C)no3)[nH]c2c1 (stereo not drawn)	.	.	.	.	.	.
O=C(Nc1cccc(-c2cn3cccnc3n2)c1)c1ccc2c(c1)OCO2	.	.	49	.	.	.
C/C(=N\NC(=O)c1ccc(Cn2cc(Br)cn2)o1)c1ccc(NC(=O)c2ccoc2C)cc1	4.4	.	/	.	.	.
CCCCN(C)CCCNC(=O)C1(O)c2ccccc2NC(=O)N1c1ccc(Cl)cc1 (stereo not drawn)	.	.	.	.	.	.
CN1CCN(S(=O)(=O)c2cccc(C(=O)Nc3sc4c(c3-c3nc5ccccc5[nH]3)CCCC4)c2)CC1	.	.	.	6.1	.	.
COC(=O)CSCc1nc2ccccc2[nH]c1=O	.	.	64	5.6	.	.
CCOC(=O)CC[C@@]1(C(=O)OCC)C[C@@H](CC(=O)NCCCOC)C(=O)N2CCCC=C21	.	/	/	.	1.6	.
COc1ccc(-c2cc3ccc(OCC(C)=O)cc3oc2=O)cc1OC	.	.	.	.	.	.
Cc1ccc(O)c(Nc2c3ccccc3nc3ccccc23)c1	.	.	.	.	.	.
COc1ccc(NC(=O)c2onc(C)c2Cl)cc1	.	.	.	.	0.9	.
COc1cc(OC)cc(C(=O)Nc2ccc(-n3cnnn3)c(C)c2)c1	.	.	.	.	.	.
N#Cc1ccccc1COC(=O)c1cc(=O)c2ccccc2o1	.	.	.	6.4	.	.
O=C(Nc1ccc2c(c1)N(S(=O)(=O)c1cccs1)CCC2)c1c(F)cccc1Cl	.	.	.	.	.	.
CN1CCN(CC(=O)Nc2nnc(-c3cccs3)s2)CC1	.	.	111	.	.	.
CC1=NN(C(C#N)c2ccccc2C)C(c2ccccc2)C1 (stereo not drawn)	.	.	.	.	.	.
Cc1[nH]c2ccccc2c1/C=N/Nc1ccc(F)cc1F	/	/	78.4	/	/	/
C/C(CCc1ccc2c(c1)OCO2)=N\NC(=O)c1ccc(C)cc1C	.	.	.	.	.	13
O=S1(=O)CC(N2CCCC2)CN1C1CCCCC1 (stereo not drawn)	4.3	/	/	.	.	.
CCOc1ccc(N/C(N)=N/c2nc(C)cc(C)n2)cc1	.	.	.	.	.	.
CCCCCCCC(=O)O	.	4.7	.	.	.	.
Cc1cccc(NC(=O)C2C3CCCCC32)c1 (stereo not drawn)	.	5.5	/	.	.	.
O=C(CSC1=Nc2ccccc2C2CC=NN12)NCc1ccco1 (stereo not drawn)	.	.	66	.	.	.
COc1ccc(S[C@]2(C(=O)N3CCCC3)CC(=O)N(P(=O)(OC)OC)[C@@H]2c2ccc(OC)cc2)cc1	.	/	/	.	.	.
CCn1c2ccc(F)cc2c2nc3ccccc3nc21	.	.	58.5	.	.	.
Cc1ccc2nc(-c3ccc(C#N)cc3)c(Cc3cccc(Cl)c3)n2c1	.	/	/	.	.	.
SMILES	DAX1 inh-1	DAX1 inh-2	AHR act	hcDAF12 agonist	ssDAF-12 act	hgDAF12 agonist
Cc1nn(-c2ccccc2)nc1-c1nnc(-c2ccc(C(F)(F)F)cc2)o1	.	.	.	.	.	.
Cc1cc(C)nc(NC(=O)/C=C/c2ccc3c(c2)OCO3)c1	4.2	.	.	.	.	.
CC(=O)NCCC(=O)Nc1sc2c(c1-c1nc3ccccc3[nH]1)CCCC2	.	.	.	.	.	.
COc1ccc(-c2nc3cccc(C)n3c2NCc2ccco2)cc1OC	.	.	57	.	.	.
CCN(CC)S(=O)(=O)c1ccc2oc(Nc3ccccc3)nc2c1	.	.	.	.	.	.
Cc1cc(-c2c(C)[nH]n(-c3ccccc3)c2=O)n[nH]1	.	.	.	5.8	.	.
O=C(Nc1cc(C(F)(F)F)ccc1Cl)c1ccncc1	.	.	.	.	.	.
NC(N)=N/N=C/c1ccc(OCc2ccc(Cl)cc2)cc1	.	.	.	.	.	13
COc1ccccc1/C=C/C(=O)Nc1nc(N)n(-c2ccccc2)n1	.	.	78	.	.	.
O=C(Nc1cccn(Cc2c(Cl)cccc2Cl)c1=O)c1c(Cl)cccc1Cl	.	.	.	.	.	.
O=C(Nc1ccccc1F)Nc1ccccc1Br	.	.	.	.	.	.
CCCCc1nc2cc(C(=O)N3CCCCC3C(=O)OC)ccc2o1 (stereo not drawn)	4.2	.	.	.	.	12.2
COc1ccc(OCc2nn3c(-c4ccccn4)nnc3s2)cc1	.	.	.	.	.	.
Cc1cc(C)nc(N/N=C/c2ccccc2OCc2ccc([N+](=O)[O-])cc2)n1	.	.	.	.	.	.
C/C(=N\NC(=O)c1ccccn1)c1ccc(Cl)cc1	.	/	.	.	.	.
CC(CNS(=O)(=O)c1ccc2c(c1)CC(=O)N2C)c1ccccc1 (stereo not drawn)	.	.	.	.	.	.
CCOC(=O)c1ccc(NC(=O)N2CCOCC2)cc1	.	.	.	.	.	.
CCOC(=O)C1(Cc2ccccc2)CCN(Cc2cccc(C#N)c2)CC1	.	/	/	.	.	.
Cc1cccc(NC(=S)N(CCN(C)C)Cc2cc3cccc(C)c3[nH]c2=O)c1	.	.	.	.	.	.
COc1ccc(CNC(=O)CCc2nc(-c3ccccc3F)no2)c(OC)c1	.	.	49.0	.	.	.
CCn1c(C)nc2cc(C(=O)NNC(=S)Nc3ccc(F)cc3)ccc21	3.7	.	.	.	.	.
CCc1cccc(NC(=O)Cn2c3[n+](c4ccc(C(F)(F)F)cc42)CCCCC3)c1	.	.	.	.	.	.
COc1ccc(C(C)=O)cc1COc1ccc(F)cc1	.	.	.	.	.	.
O=C(N/N=C\c1ccc(Cl)cc1Cl)c1sccc1-n1cccc1	.	.	.	.	.	.
Cc1cn(CC(=O)NCc2ccccc2)c(=O)[nH]c1=O	.	.	/	.	.	.
O=C(N/N=C/c1c(O)ccc2ccccc12)c1cccnc1	.	.	73	.	.	.
